Experimental findings from PubChem BioAssay (NCI) are described below.

Structures are written as SMILES. Compounds without any hit were thinned out: in the full panel of roughly 83,000, 20% have a hit.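 96-well plates, one dose, 48 hours. Percent growth reported; active if below 10.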 Calls of active or inactive are those of the source.

This assay deals with T-47D breast. In words: NCI-60 one-dose screen, 48 h (100 = growth as untreated, 0 = no growth, -100 = all killed). The conditions noted are these: 10 µM.
In the case of `Nc1ccc(-c2cccs2)cc1NC(=O)c1ccc(CCCC(=O)Nc2ccc(C3CC3N)cc2)cc1` (centres undefined), the growth was 65.1% (inactive).

Take `CCCc1cn(CC(=O)Nc2nc3ccccc3s2)nn1`: the growth was 102% (inactive).

Consider `O=C(CCCCCCC(=O)Nc1ccccc1)NO`, for which the growth was -12.6% (active).

As to `O=[N+]([O-])c1ccc(/C(=C/c2ccccc2)[n+]2ccccc2)cc1`, the growth was 112% (inactive).

With `Oc1cccc(-c2nc3sccn3c2-c2ccncn2)c1`, the growth was 108% (inactive).

Take `COc1ccc(/C(=N\N)C(=O)c2ccccc2)cc1` (tested in a mixture with another compound): the growth is 83.7% (inactive).

As for `COc1ccc(C(=O)N/N=C/c2cc(C(F)(F)F)ccc2Cl)cc1`, the growth was 90% (inactive).

In the case of `OCC1OC2C(NC(=S)N2c2ccccc2)C(O)C1O` (centres undefined), the growth is 108% (inactive).

Regarding `COc1cc2cc(Oc3ccc(NC(=O)Nc4cccc(C(F)(F)F)c4)cc3)c(C)nc2cc1OC`, the growth was 27.8% (inactive).

Consider `Cc1c2c[n+](C(C)C)ccc2c(C)c2c1[nH]c1ccccc12`, for which the growth is -13.7% (active).

Take `CC(=O)Nc1ccc(S(=O)(=O)c2ccnc3cc(Cl)ccc23)cc1`: the growth was 72.5% (inactive).

With `CS(=O)(=O)c1nccc(-c2c(-c3cccc(OCCN4CCOCC4)c3)nc3sccn23)n1`, the growth is 81% (inactive).

`COc1ccc(Cc2cnc(N)nc2N)cc1OC`: the growth was 101% (inactive).

Consider `C=CCN(CC=C)C(=O)[C@H](CC)[C@@H]1CC[C@@H](C)[C@@H]([C@H](C)[C@@H](O)[C@@H](C)C(=O)[C@H](CC)C2O[C@]3(C=CC(=O)[C@]4(CC[C@@](C)([C@H]5CC[C@](O)(CC)[C@H](C)O5)O4)O3)[C@H](C)C[C@@H]2C)O1` (some centres undefined), for which the growth is 18.2% (inactive).
